PubChem BioAssay AID488969 (Vanderbilt High Throughput Screening Facility, 2010)
Over roughly 110,000 compounds, “z-score” has its median near -0.1; the highest 2% begin near 2. The list comes from a sample in which the highest values are over-represented; it also holds similar structures and randomly drawn compounds. The source made the active and inactive calls.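 Rule for the calls: active = z-score in the third read window above 3 or below -3; inactive = the rest.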

Each compound was assayed against Metabotropic glutamate receptor 8 (Rattus norvegicus) (UniProt P70579) (assay: rat mGluR8 modulators via GIRK flux, primary screen, cell-based, thallium flux, HTS (AID 488969)). Details: HEK293 rat mGluR8, GIRK (G protein-gated inwardly rectifying potassium channel) thallium flux, FluoZin2; at 10 µM; stronger effect = higher value; submaximal glutamate (EC20) added with thallium.
Metabotropic glutamate receptor 8 (Rattus norvegicus), sequence (P70579 whole entry, looked up): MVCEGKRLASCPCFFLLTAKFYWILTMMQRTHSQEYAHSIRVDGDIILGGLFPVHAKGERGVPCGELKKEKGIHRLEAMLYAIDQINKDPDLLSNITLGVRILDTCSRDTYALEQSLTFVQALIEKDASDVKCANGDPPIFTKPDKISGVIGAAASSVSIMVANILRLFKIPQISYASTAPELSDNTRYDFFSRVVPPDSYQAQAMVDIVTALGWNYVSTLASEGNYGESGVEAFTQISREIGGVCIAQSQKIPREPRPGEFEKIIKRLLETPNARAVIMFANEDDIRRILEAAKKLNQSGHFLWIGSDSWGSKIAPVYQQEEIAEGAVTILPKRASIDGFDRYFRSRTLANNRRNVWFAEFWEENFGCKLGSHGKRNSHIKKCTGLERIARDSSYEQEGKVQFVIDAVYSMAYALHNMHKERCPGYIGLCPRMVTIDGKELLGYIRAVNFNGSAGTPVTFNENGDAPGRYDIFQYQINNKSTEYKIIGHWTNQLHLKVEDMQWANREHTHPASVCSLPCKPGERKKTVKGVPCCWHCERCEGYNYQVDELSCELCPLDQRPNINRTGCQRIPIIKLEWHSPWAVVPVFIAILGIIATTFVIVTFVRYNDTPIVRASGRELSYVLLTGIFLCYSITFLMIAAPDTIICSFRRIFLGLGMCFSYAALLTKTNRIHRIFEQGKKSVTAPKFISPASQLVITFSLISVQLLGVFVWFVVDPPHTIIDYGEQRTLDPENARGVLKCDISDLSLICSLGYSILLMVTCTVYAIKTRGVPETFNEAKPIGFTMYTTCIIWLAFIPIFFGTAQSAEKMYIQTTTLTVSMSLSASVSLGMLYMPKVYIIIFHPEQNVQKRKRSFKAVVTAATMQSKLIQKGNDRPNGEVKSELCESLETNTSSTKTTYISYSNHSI

In order of falling z-score:
1. CCC(=O)Nc1ccc2c(c1)ncn2-c1ccc(OC)cc1  2.82
2. O=C(Nc1ccc(N2CCCC2)c(Cl)c1)c1ccc2c(c1)OCCO2  2.58
3. CC(=O)c1cccc(N(CC(=O)Nc2ccc(F)cc2)S(C)(=O)=O)c1  2.52
4. COc1ccc(C(=O)C(c2ccccc2)N2CCOCC2)cc1 (stereo not drawn)  2.44
5. COc1cc(C(=O)Nc2ccc3c(c2)OCCO3)ccc1OC(C)C  2.41
6. COc1cccc(/C=N/n2c(=S)n(C)c3ccccc32)c1OC  2.32
7. Nc1nc(SCc2ccc([N+](=O)[O-])cc2)c2ncn(C3OC(CO)C(O)C3O)c2n1 (stereo not drawn)  2.28
8. COc1cccc(C(CC(=O)Nc2cccc3ccccc23)NC(=O)c2ccccc2)c1 (stereo not drawn)  2.17
9. COc1cccc(CNC(=O)CN(c2cc(C)cc(C)c2)S(=O)(=O)c2c(C)noc2C)c1  2.13
10. O=c1[nH]cnc2c1nc(SCc1ccccc1)n2C1OC(CO)C(O)C1O (stereo not drawn)  1.45
11. O=C(COc1ccccc1Cl)NCCCN1CCOCC1  1.3
12. CCCn1c(=S)[nH]c2cc(C(=O)N3CCc4ccccc43)ccc2c1=O  1.07
13. COC(=O)[C@@H](NC(=O)Nc1ccc2c(c1)OCCO2)C(C)C  0.876
14. CC(CCc1ccccc1)NC(=O)COC(=O)C1=COCCO1 (stereo not drawn)  0.664
15. O=C(Nc1ccc([N+](=O)[O-])cn1)c1cc(-c2cccc(Br)c2)nc2ccccc12  0.61
16. COc1ccc2nc(SC(C(=O)c3ccccc3)c3ccccc3)nc(C)c2c1 (stereo not drawn)  0.574
17. Cc1nc2ccccc2c(=O)n1/N=C/c1ccc(O)cc1  0.481
18. Cc1cc(C)nc(SCc2nnc(SCC(=O)Nc3nccs3)n2C)n1  0.465
19. COc1ccc(Cn2nnnc2C(c2ccncc2)N2CCOCC2)cc1 (stereo not drawn)  0.39
20. COc1ccc(OC)c(N(CC(=O)NCc2cccnc2)S(C)(=O)=O)c1  0.361
21. COc1cccc(/C=N/n2c(=S)n(C)c3cc(C)c(C)cc32)c1OC  0.276
22. CCC(=O)Nc1ccc2c(c1)ncn2-c1ccccc1  0.261
23. CCCCCOc1ccc(C(=O)C(c2ccccc2)N2CCOCC2)cc1 (stereo not drawn)  0.204
24. Cc1ccc(N(CC(=O)NCc2cccnc2)S(C)(=O)=O)cc1C  0.196
25. CC(=O)c1cccc(N(CC(=O)Nc2cccnc2)S(C)(=O)=O)c1  0.179
26. Cc1cccc(N(CC(=O)Nc2ccc(F)cc2)S(C)(=O)=O)c1  0.171
27. O=C(NCC1CCCO1)C1CCN(S(=O)(=O)c2cccc3nonc23)CC1 (stereo not drawn)  0.153
28. O=C(NC(=S)Nc1ccc(N2CCCCC2)c(Cl)c1)c1ccc2c(c1)OCCO2  0.126
29. CCN(CC)CCNC(=O)c1ccc2c(=O)n(C3CCCC3)c(=S)[nH]c2c1  0.125
30. CC1CCCCN1C(=O)CSc1nnc(-c2cccnc2)n1C1CCCCC1 (stereo not drawn)  0.109
31. COc1ccc(/C=N/n2c(=S)n(C)c3ccccc32)cc1OC  0.103
32. COc1ccccc1N(CC(=O)NCc1cccnc1)S(C)(=O)=O  0.0794
33. CCCCCn1c(=O)[nH]c2cc(C(=O)N3CCN(CC)CC3)ccc2c1=O  0.0715
34. O=C(O)c1ccc(CNCc2c(Cl)cccc2Cl)cc1  0.0291
35. O=C(CC(NC(=O)c1ccccc1)c1ccccc1)Nc1cccc2ccccc12 (stereo not drawn)  -0.0391
36. O=C(Nc1ccccc1)c1ccc(S(=O)(=O)N2CCCCC2)cc1  -0.0563
37. COc1cccc(NC(=O)CN(c2cccc(F)c2)S(C)(=O)=O)c1  -0.058
38. COc1ccc(CNC(=O)CN(c2cc(C)cc(C)c2)S(=O)(=O)c2c(C)noc2C)cc1  -0.0907
39. Cc1nc2ccccc2c(=O)n1/N=C/c1ccccc1  -0.0985
40. COc1ccc(C(CC(=O)O)NC(=O)c2ccccc2)cc1OC (stereo not drawn)  -0.105
41. CC(C)c1ccc(C(=O)N2CCCN(C(=O)c3ccc(C(C)C)cc3)CC2)cc1  -0.119
42. CN(C)c1ncnc2c1ncn2C1OC(CO)C(O)C1O (stereo not drawn)  -0.162
43. O=C(NC1CCCCC1)C12CC3CC(C1)CC(n1cncn1)(C3)C2  -0.163
44. O=C(c1ccc(CNc2c(NC3CCCCC3)c(=O)c2=O)cc1)N1CCc2ccccc21  -0.164
45. COc1ccc(C(=O)Nc2ccc3c(c2)OCCO3)cc1  -0.168
46. Cn1c(=O)[nH]c(=O)c2c1nc(N1CCCCC1)n2CCCSc1nnnn1-c1ccccc1  -0.187
47. CCC(C)[C@H](NC(=O)Nc1ccc2c(c1)OCCO2)C(=O)O (stereo partly drawn)  -0.196
48. COc1ccc(N(CC(=O)NCc2cccc(OC)c2)S(=O)(=O)c2c(C)noc2C)cc1  -0.199
49. O=S(=O)(Nc1ccc(N=Nc2ccccc2)cc1)c1ccccc1  -0.241
50. CC(=O)c1cccc(NC(=O)CN(c2cccc(F)c2)S(C)(=O)=O)c1  -0.268
51. O=C(Nc1ccc(N2CCCCC2)c(Cl)c1)c1ccc2c(c1)OCCO2  -0.282
52. COc1ccc(CNC(=O)C2CCN(c3nccs3)CC2)cc1  -0.318
53. O=C(CSc1nnc(NC(=O)C2CCC2)s1)Nc1ccc(N2CCOCC2)cc1  -0.322
54. CCOc1ccc(C(=O)C(c2ccccc2)N2CCOCC2)cc1 (stereo not drawn)  -0.418
55. COc1ccc(C)cc1C1=Nc2ccccc2C1(C)C  -0.42
56. COc1ccc(S(=O)(=O)N2CCC(C(=O)NCc3ccccn3)CC2)cc1Cl  -0.477
57. COC(=O)c1[nH]c2ccc(C)cc2c1NC(=O)CN1CCCC(C)(C)C1  -0.603
58. Cc1cc(NC(=O)CSc2nnc(-c3cccs3)n2N)no1  -0.647
59. CCOc1ccc(C(=O)Nc2ccc3c(c2)OCCO3)cc1OC  -0.705
60. O=C(Nc1cc(C(=O)N2CCCC2)ccc1N1CCCC1)c1ccccc1  -1.7
61. COc1ccc(-n2cnc3cc(NC(=O)c4ccco4)ccc32)cc1  -1.7
62. COc1ccc(C2=CC(=O)OC3(CCCCC3)O2)cc1  -2.37

With `CCN1CCN(C(=O)c2ccc3c(=O)n(C4CCCC4)c(=S)[nH]c3c2)CC1` the z-score was 5.09 (active).
For `O=C(c1ccc2c(=O)n(C3CCCC3)c(=S)[nH]c2c1)N1CCc2ccccc21`, the z-score was 9.93 (active).
With `O=c1c2ccccc2nc(-c2ccccc2)n1/N=C/c1ccc([N+](=O)[O-])cc1` the z-score was 6.71 (active).
For `COC(=O)[C@H](CC(C)C)NC(=O)Nc1ccc2c(c1)OCCO2`, the z-score was 3.6 (active).
`COc1cccc(N(CC(=O)Nc2cccc(C(C)=O)c2)S(C)(=O)=O)c1` was tested, and the z-score was 4.2 (active).
With `COc1cccc(N(CC(=O)NCc2cccnc2)S(C)(=O)=O)c1` the z-score was 3.97 (active).
